# Measurements as given in PubChem BioAssay AID651558 (National Center for Advancing Translational Sciences (NCATS), 2012).
# About 480 (40%) of roughly 1,200 compounds were called active. Another 29% or so got no clear call; they are omitted. The call rests on the fitted dose curve; in most records, active means well fitted inhibition curve with a large enough effect; inconclusive means small, poorly fitted or top-dose-only effect; inactive means no such curve, though single readings can be large or run the other way. This is one part of the list.
# Experiment: qHTS Assay to Find Inhibitors of Chronic Active B-Cell Receptor Signaling: Hit Validation in Primary Screen; further: nearly all actives have a fitted effect of over 75% in size
# Conditions: ABC-DLBCL IkB-luc/CBR ratio luminescence, 4 h; series mostly up to 46.1 µM
# In short: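 Concentration series (3 nM to 46 uM) tested on TMD8 cells induced with doxycycline for 4 h. Filter-corrected green (IkBa fusion) over red (unfused) luciferase signal; Data were normalised to 10 uM MG-132 and untreated cell wells.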
# Potency means the concentration at half of the fitted maximal effect.
row,SMILES,Potency
1,CC(/C=N/NC(=O)c1cc(-c2ccncc2)nc2ccccc12)=C\c1ccco1,1.64 µM (active)
2,CCCCC[C@H](O)/C=C/[C@@H]1[C@@H](C/C=C\CCCC(=O)OC)[C@@H](O)C[C@H]1O,0.103 µM (active)
3,COc1ccc(C(=O)/C=C/c2ccc(O)cc2)c2c1CC(O)C(C)(C)O2 (configuration not stated),20.6 µM (active)
4,Nc1nc(Cl)nc2c1ncn2[C@@H]1O[C@H](CO)[C@@H](O)[C@H]1O,0.92 µM (active)
5,CCOc1cc(-c2nnc(SCC(=O)NCc3ccccc3)nc2-c2ccc(OC)c(OCC)c2)ccc1OC,2.59 µM (active)
6,COc1ccc(COc2cc(-c3cccc(OC)c3)nc3ccc(N)cc23)cc1,2.91 µM (active)
7,CCOC(=O)N1CCC(NC(=O)c2ccc3c(c2)N=C(C)c2c(C)ccc(C)c2S3)CC1,6.51 µM (active)
8,Cc1cc(C)c2ccc(/C=N/O)nc2c1O,inactive
9,COc1cc(SSc2cc(OC)cc([N+](=O)[O-])c2N)c(N)c([N+](=O)[O-])c1,inactive
10,CCOC(=O)C(C)Oc1cccc2c(=O)n(CC(=O)NCc3ccccc3)ccc12 (configuration not stated),4.11 µM (active)
11,Cc1ccc(-c2ccccc2NC(=O)CS(=O)CC(=O)Nc2ccc(C)c(Cl)c2)o1 (configuration not stated),inactive
12,COCCNC(=S)N/N=C(\C)c1ccc(Cl)s1,inactive
13,CCOC(=O)C1CCN(S(=O)(=O)c2c(Cl)ccc3nonc23)CC1,5.8 µM (active)
14,COC(=O)c1ccc(Oc2cc(C)nc(-n3nc(C)cc3C)n2)cc1,3.26 µM (active)
15,CN1CCN(Cc2cc(COCc3ccccc3)c3cccnc3c2O)CC1,inactive
16,CN(CC(=O)Nc1ccc2c(c1)OCCO2)Cc1nc2ccccc2c(=O)[nH]1,inactive
17,Oc1ccc(-c2nc3cnccn3c2Nc2ccc3c(c2)OCCO3)cc1,23.1 µM (active)
18,COC(=O)C1=C(C)NC(C)=C(C(=O)OC)C1/C=C/c1ccccc1,20.6 µM (active)
19,O=c1[nH]c(-c2ccccn2)nc2sc(-c3ccccc3)cc12,2.31 µM (active)
20,COc1ccc(/C=N/NC(=O)c2[nH]c3ccc(Br)cc3c2-c2ccccc2)cc1,0.231 µM (active)
21,COC(=O)c1cc(C(=O)N2CCN(c3cccc(Cl)c3)CC2)cc([N+](=O)[O-])c1,5.8 µM (active)
22,O=C(Cc1ccc(-n2c(=O)c3ccccc3n(Cc3ccccc3Cl)c2=O)cc1)NCC1CCCO1 (configuration not stated),2.59 µM (active)
23,NC(=O)c1c(NC(=O)CSc2nc(N)cc(=O)[nH]2)sc2c1CCCC2,9.2 µM (active)
24,COc1ccc(CN(C)C(=O)Cn2cnc3c(NCc4ccccc4)ncnc32)cc1OC,inactive
25,CC1CCCCN1C(=S)NC(=O)c1cccs1 (configuration not stated),inactive

row,SMILES,Potency
1,O=C1N[C@H]2CC=C[C@H]2Nc2ccccc21,inactive
2,CC1CCC(n2c(=S)[nH]c3ccccc3c2=O)CC1 (configuration not stated),inactive
3,COc1ccc(-c2nn(-c3ccccc3)cc2C(=O)NC(=S)NNC(=O)c2ccncc2)cc1,inactive
4,Cc1ccc2[nH]c(-c3cccc(F)c3)cc(=O)c2c1,4.11 µM (active)
5,COc1ccccc1-n1cnc2cc(NCc3cccs3)ccc21,16.4 µM (active)
6,O=C(N/N=C/c1ccc(O)cc1)c1[nH]c2ccc(Br)cc2c1-c1ccccc1,1.3 µM (active)
7,CCN1C(=O)c2cccc3c(S(=O)(=O)Nc4nc(C)cs4)ccc1c23,3.66 µM (active)
8,COC(=O)c1ccc(C)c(NS(=O)(=O)c2ccc(OC)cc2)c1,1.84 µM (active)
9,CN(C)c1ccc(C(=O)c2ccc(N(C)C)c3ccccc23)cc1,0.291 µM (active)
10,CCOC(=O)C(C)Oc1cccc2c(=O)n(CC(=O)NCc3ccco3)ccc12 (configuration not stated),18.4 µM (active)
11,COc1ccc(CN2C[C@H]3CCCN3c3cc(Br)ccc3S2(=O)=O)cc1,6.51 µM (active)
12,CC1=NN(C(N)=S)C(=O)C1N=Nc1cccc(C)c1 (configuration not stated),inactive
13,CC1=NN(C(N)=S)C(=O)C1N=Nc1ccc(C)c(Br)c1 (configuration not stated),inactive
14,COc1ccc(S(=O)(=O)N2c3ccccc3OCC2C)cc1 (configuration not stated),16.4 µM (active)
15,COc1cc(/C=C\C(=O)OCn2nnc3ccccc3c2=O)cc(OC)c1OC,inactive
16,O=[N+]([O-])c1ccccc1S(=O)(=O)Nc1cccc2cccnc12,13 µM (active)
17,CCc1ccc(/C=N/NC(=O)c2cc(C3CC3)nc3ccccc23)s1,16.4 µM (active)
18,Cc1cnn(CCC(=O)NNC(=S)NCC(C)C)c1,inactive
19,COc1cc(OC)cc(C(=O)N2CC(=O)Nc3ccccc32)c1,14.6 µM (active)
20,C[C@H]1C[C@@H]2[C@H]([C@@H](O)C[C@@]3(C)[C@H]2CC[C@]3(O)C(=O)CO)[C@@]2(C)C=CC(=O)C=C12,inactive
21,COc1ccc(C(=O)NN(C)c2nc(C(F)(F)F)nc3ccccc23)cc1,0.291 µM (active)
22,Cc1csc(NC(=S)NC(=O)c2ccccc2)n1,inactive
23,CCOC(=O)C(C)Oc1cccc2c(=O)n(CC(=O)NCc3ccc4c(c3)OCO4)ccc12 (configuration not stated),20.6 µM (active)
24,CCN1C(=O)c2cccc3c(S(=O)(=O)Nc4ccccc4O)ccc1c23,inactive
25,CCN(CC)c1ccc(-c2nn3c(-c4n[nH]c5c4CCC5)nnc3s2)cc1,0.651 µM (active)

row,SMILES,Potency
1,Cc1ccc(/C=[N+](\[O-])c2ccc(N(C)C)cc2)c2nsnc12,inactive
2,C=CCNC(=S)N/N=C/c1ccc(C)s1,inactive
3,COc1cccc(Nc2sc(C(=O)c3ccc(Cl)cc3)c(N)c2C(=O)NCc2ccc(C)cc2)c1,1.3 µM (active)
4,O=C(NC(=S)N1CCOCC1)c1cn(-c2ccccc2)nc1-c1ccccc1,inactive
5,COc1cc(OC)c2c(c1)OC(=O)CC2c1cc(OC)c(OC)c(OC)c1 (configuration not stated),inactive
6,Oc1ccccc1/C=N/Nc1ccnc(SCc2ccccc2)n1,inactive
7,CCC(=NCCc1c(C)[nH]c2ccc(C)cc12)C1=C(O)CC(c2ccccc2)CC1=O (configuration not stated),0.82 µM (active)
8,CCn1c(O)c(N=NC(=S)NCC2CCCO2)c2ccccc21 (configuration not stated),inactive
9,C#CCOCCOCCOCCNc1nc(N2CCN(C(=O)[C@H](C(C)C)n3cc(CCO)nn3)CC2)nc(N2CCN(C(=O)[C@H]([C@@H](C)CC)n3cc(CCCN=C(N)N)nn3)CC2)n1,inactive
10,CCCSc1nc(C)c(C(C)=O)cc1C#N,16.4 µM (active)
11,O=C(c1ccc(Br)cc1)c1cc([N+](=O)[O-])ccc1N1CCCCC1,2.31 µM (active)
12,COc1ccc([C@H]2CC(=O)C=C(c3ccc(OC)cc3OC)C2)cc1,16.4 µM (active)
13,Cc1ccc(N(C)S(=O)(=O)c2ccc(-c3cnc(C4CC4)o3)cc2)cc1,5.8 µM (active)
14,COc1ccc(/C=C2\CCc3ccccc3C2=O)cc1O,13 µM (active)
15,COc1cccc(N2CCN(C(=O)c3ccc(CS(=O)c4ccc(Cl)cc4)o3)CC2)c1 (configuration not stated),23.1 µM (active)
16,O=[N+]([O-])c1cc(O)c2ncccc2c1,inactive
17,Cc1ccccc1C(=O)Oc1ccc2ccc(O)cc2c1,inactive
18,Cc1ccc(CCC(=O)Nc2ncc(Cc3cccc(Cl)c3Cl)s2)o1,0.231 µM (active)
19,O=C(COC(=O)Cc1ccc(-c2ccccc2)cc1)NCc1ccccc1,inactive
20,CCc1ccccc1NC(=S)N=Nc1c(O)n(C)c2ccc(S(=O)(=O)N3CCOCC3)cc12,inactive
21,CCN(CC)c1ccc2c(cc1=O)[C@@H](NC)CCc1cc(OC)c(OC)c(OC)c1-2,5.8 µM (active)
22,CC1CCC2C(=O)N(c3ccc(C(=O)Oc4cccc5cccnc45)cc3)C(=O)C2C1 (configuration not stated),inactive
23,CCOC(=O)C(C)N1C(=O)S/C(=C/c2cc(C)n(-c3ccccn3)c2C)C1=O (configuration not stated),inactive
24,CCCCN1C(=O)N(C)C2C1N(C)C(=O)N2CCCC (configuration not stated),inactive
25,O=C(CN1CCC(NC(=O)Nc2ccc(F)cc2)CC1)Nc1ccccc1[N+](=O)[O-],inactive

row,SMILES,Potency
1,CSc1nc(N(C)NC(=O)c2ccc(Cl)cc2)c2ccccc2n1,inactive
2,CCOc1ccc(C2=Nn3c(nnc3-c3ccccc3OC)SC2)cc1,0.0731 µM (active)
3,O=c1cnnc(N/N=C/C2CC=CCC2)[nH]1 (configuration not stated),inactive
4,CCOc1ccc(S(=O)(=O)N(CC(=O)NN=C2CCN(C)CC2)c2ccc(C)cc2)cc1,inactive
5,NC(=S)N=Nc1c(O)n(CCCl)c2ccccc12,inactive
6,CCONC(=O)Nc1ccccc1[N+](=O)[O-],inactive
7,C/C(=N\NC(=O)COc1ccc(C(C)(C)C)cc1)c1ccc(N2CCOCC2)cc1,inactive
8,COc1ccc(C(=O)c2cc([N+](=O)[O-])ccc2N2CCOCC2)cc1,2.06 µM (active)
9,CCCCC[C@H](O)/C=C/[C@@H]1[C@@H](C/C=C\CCCC(=O)O)[C@@H](O)C[C@H]1O,2.91 µM (active)
10,COc1ccc(/C=N/NC(=O)COc2ccccc2-c2ccccc2)cc1,2.59 µM (active)
11,CC[C@]12c3[nH]c4cc(CCC(=O)N(C)C)ccc4c3CCN1C(=O)[C@@H](CC(=O)NC/C=C(\C)CCC=C(C)C)C[C@@H]2C(=O)N1CCN(C(=O)c2ccco2)CC1,inactive
12,Cc1cn(-c2cccnc2)c(C)c1CNC[C@H]1O[C@@H](n2cnc3c(N)ncnc32)[C@H](O)[C@@H]1O,inactive
13,CCOC(=O)c1c(C)[nH]c(C(=O)N/N=C/c2ccc(Br)cc2)c1C,0.92 µM (active)
14,Cc1onc(-c2ccccc2)c1-c1nc2cc(Cl)ccc2c(=O)o1,2.31 µM (active)
15,Cc1ccc(/C=N/NC(=O)C2COc3ccccc3O2)s1 (configuration not stated),23.1 µM (active)
16,CCC1CCCCN1C(=S)NC(=O)c1cccs1 (configuration not stated),inactive
17,COc1cccc(N2CCN(C(=O)c3ccc(CS(=O)c4ccc(C)cc4)o3)CC2)c1 (configuration not stated),6.51 µM (active)
18,COc1ccc(/C=N\NC(=O)c2ccccc2F)cc1COc1ccc(F)cc1F,3.26 µM (active)
19,CSc1nc(N(C)NC(=O)c2cccc(C)c2)c2ccccc2n1,1.3 µM (active)
20,C=CCn1c(SCc2c(C)noc2C)nc2ccccc2c1=O,14.6 µM (active)
21,COc1ccccc1-c1nnc(Nc2nc3c(OC)cccc3s2)o1,0.366 µM (active)
22,O=C(Nc1nc2ccc(F)cc2s1)c1ccccn1,1.46 µM (active)
